NS1 inh: influenza NS1 inhibition; Potency, µM (doses to about 46.1 µM), for inactives: at the top dose activity, positive = more growth; 270,000 tested, 0.4% active; AID 2326; calls by dose curve; further: actives are rising curves; nearly all actives have a fitted effect of over 50% in size
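Compounds were scored for reversing the slow growth caused by influenza A NS1 in S. cerevisiae, measured by optical density at 600 nm. Assay medium contained 2% galactose at pH 6.0; NS1-free yeast of the same strain were the positive control.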
VACV mCherry inh: inhibitors of vaccinia virus infection (mCherry reporter signal) | Vaccinia virus mCherry reporter infection, fluorescence | Potency, µM (titrated, usually from 36.5 µM), for the others: at the top dose activity change, negative = inhibition, actives largely listed as inhibitors | 310,000 tested, 0.63% active; calls by dose curve; tested in A549 cells; further: on the % scale 0 is the no-effect control and ±100 the full control effect; nearly all actives have a fitted effect of over 35% in size
Pf growth 48h: inhibits P. falciparum growth in the first generation, 48 h; Potency, µM (titrated, usually from 28.7 µM), for inactives: top-dose activity change, negative = inhibition, actives largely listed as inhibitors; 310,000 tested, 5.9% active; P. falciparum luciferase growth in erythrocytes, 48 h; further: on the % scale 0 is the no-effect control and ±100 the full control effect
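Luciferase-expressing P. falciparum in infected erythrocytes (2% hematocrit, 0.1% parasitemia final) in RPMI 1640/0.5% Albumax were exposed to compound for 48 hours at 37 C, 5% CO2; growth read as luminescence.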
VACV Venus inh: vaccinia inhibition (Venus reporter); Vaccinia virus Venus reporter expression, fluorescence; Potency, µM (series often up to 36.5 µM), inactives show at the highest dose activity change, negative = inhibition, most hits filed as inhibitors; 330,000 tested, 0.46% active; AID 720580; calls by dose curve; tested in A549 cells; further: on the % scale 0 is the no-effect control and ±100 the full control effect; nearly all actives have a fitted effect of over 30% in size
HCV inhibitor: inhibitors of hepatitis C virus infection. Potency, µM (titrated, usually from 41.8 µM), for inactives: top-dose activity change, negative = inhibition, hits mostly inhibitors. Huh7.5.1 HCVcc-Cre infection, luciferase reporter, 44 h. 340,000 tested, 3.4% active; further: on the % scale 0 is the no-effect control and ±100 the full control effect
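Seed cells (1,000/well) for 4 h; treat with compound and infect with HCVcc-Cre, moi about 0.5. Incubate 44 h, then detect luciferase activity.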
Pf growth 96h: inhibits malaria parasite growth, 96 h; P. falciparum luciferase reporter growth, 96 h; Potency, µM (titrated, usually from 28.7 µM), without a hit: at the top dose activity change, negative = inhibition, hits mostly inhibitors; 320,000 tested, 6.9% active; AID 504834; further: on the % scale 0 is the no-effect control and ±100 the full control effect
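Luminescence readout: decreased luciferase signal marks inhibited growth of reporter-expressing P. falciparum in infected red cells (2% hematocrit, 0.05% parasitemia final), exposed to compound two generations (96 h, 37 C, 5% CO2).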
The depositor's hits bear a star; i = inactive; u = inconclusive; x = not tested or not shown. Sampled rows, rich in hits. Any-hit rate of the full collection: about 11%. Unless noted, the call rests on the fitted dose curve; in most records, active means well fitted inhibition curve with a large enough effect; inconclusive means small, poorly fitted or top-dose-only effect, or another doubt; inactive means no such curve, though single readings can be large or run the other way. Potency means the concentration at half of the fitted maximal effect.

SMILES	NS1 inh	VACV mCherry inh	Pf growth 48h	VACV Venus inh	HCV inhibitor	Pf growth 96h
Cc1ccc(C)c(N(CC(=O)NC2CCCC2)S(=O)(=O)c2ccccc2)c1	-10%	i	-17%	-9%	-3%	13µM*
COc1ccc(-c2c3c(=O)n(C)c(=O)n(C)c3c3n2-c2ccccc2NC3c2ccc(O)cc2O)cc1 (stereo not given)	x	-22%	x	-9%	x	x
CS(=O)(=O)c1ccc(Cl)c(NC(=O)c2cc(S(=O)(=O)N3CCOCC3)ccc2N2CCCC2)c1	x	-9%	u	-6%	5%	13µM*
Brc1cc2c(cc1Cn1c(-c3cncs3)nc3ccccc31)OCO2	7%	x	u	-3%	2%	u
O=C(CSc1n[nH]c(=O)n1Cc1ccco1)Nc1ccccc1Cl	-2%	i	u	-6%	-18%	4.7µM*
O=C(Nc1ccc(S(=O)(=O)N2CCCCC2)cc1)c1ccc(CN2CCc3ccccc3C2)cc1	11%	x	u	u	35µM*	7.4µM*
CC(=O)c1ccc(OCCCC(=O)Nc2cccc(S(=O)(=O)N3CCCCC3)c2)cc1	x	i	13µM*	-16%	u	u
C=CC[C@H](CC(=O)N(CCO)Cc1ccccc1)C(=O)N[C@@H](COC(=O)[C@@H](CC=C)CC(=O)OC(C)(C)C)Cc1c[nH]c2ccccc12	x	u	x	11µM*	u	x
Cc1ccc2cc(CN(Cc3ccco3)C(=O)C3CCCCC3)c(=O)[nH]c2c1C	-7%	i	u	-8%	1%	6%
CCN1C(=O)/C(=C\c2ccco2)C(C(=O)OC)=C1C	-4%	x	u	x	13µM*	-2%
COc1ccc(CNC(=O)Cc2csc(NC(=O)Nc3ccccc3OC)n2)cc1	x	-8%	-12%	-21%	u	u
CN(Cc1cn(-c2ccccc2)nc1-c1ccc2c(c1)OCO2)Cc1nccn1C	5%	-26%	12µM*	u	u	10%
OC[C@H]1O[C@H](OC[C@H]2O[C@H](OC[C@H]3O[C@H](O[C@]4(CO)O[C@H](CO)[C@@H](O)[C@@H]4O)[C@H](O)[C@@H](O)[C@@H]3O)[C@H](O)[C@@H](O)[C@H]2O)[C@H](O)[C@@H](O)[C@H]1O	x	i	0%	-12%	20%	8%
CC(NC(=O)COC(=O)c1cc2ccccc2cc1O)c1ccccc1 (stereo not given)	x	i	4%	-18%	-9%	60%
Cc1ccc(C)c(NC(=O)CN(C)C(=O)[C@@H](NC(=O)c2ccc(C(C)(C)C)cc2)C(C)C)c1	-2%	28µM*	u	14µM*	u	u
COc1cc(OC)cc(-c2nc3nc(C)c(CCC(=O)NCCC(C)C)c(C)n3n2)c1	x	6%	x	-3%	x	x
COc1ccc(N(CC(=O)N2CCOCC2)S(C)(=O)=O)cc1OC	5%	i	-5%	-4%	2%	13µM*
Cc1cccc(OCCCC(=O)Nc2ccc(S(=O)(=O)Nc3ncccn3)cc2)c1C	19%	x	6%	x	14%	2.1µM*
CCCC1(C(=O)OC)NC(c2cc(OC)c(OC)c(OC)c2)C2C(=O)N(CC)C(=O)C21 (stereo not given)	-5%	x	-1%	x	16%	47%
CS(=O)(=O)N(CC(=O)N1CCN(c2ccccc2)CC1)c1cc(C(F)(F)F)ccc1Cl	4%	-2%	-17%	-23%	7%	x
COCCNC(=O)C(=O)NNC(=O)COc1ccc(OC)cc1	4%	x	3%	x	-5%	-3%
O=C(N/N=C/c1ccncc1)c1ccccc1	-1%	x	22%	5%	3%	52%
COc1ccc(-c2csc(Nc3ccccc3)n2)cc1	4%	-16%	55%	-5%	14µM*	52%
Cc1cc(OCCn2ccnc2)cc(C(C)C)c1	-13%	-14%	-22%	-12%	u	36%
CN(C)c1cc[n+](CC(=O)c2ccc(-c3ccccc3)cc2)cc1	x	x	4.7µM*	x	u	u
SMILES	NS1 inh	VACV mCherry inh	Pf growth 48h	VACV Venus inh	HCV inhibitor	Pf growth 96h
CN(C)S(=O)(=O)Oc1ccsc1C(=O)Nc1cccc(Cl)c1	-6%	x	1.7µM*	x	u	u
Cc1cc(NC(=O)CSCC(=O)N(c2ccc(F)cc2)C(C(=O)NC2CCCCC2)c2ccc(O)c(O)c2)no1 (stereo not given)	5%	i	u	-29%	-5%	15µM*
CC(=O)Nc1ccccc1OC(=O)N(C)C	-4%	x	13%	x	13%	x
CCN(CC)CCCNC(=O)c1ccccc1C	-1%	-10%	5%	-1%	x	x
CCN1CCN(c2ncnc3c2sc2nc(N4CCOCC4)c4c(c23)CCC4)CC1	5%	x	-4%	-13%	17%	52%
Cc1ccc(C)c(NC(=O)CN(C)C(=O)c2cccc(S(=O)(=O)N3CCN(Cc4ccccc4)CC3)c2)c1	-23%	-3%	u	-16%	5.6µM*	u
CCOC(=O)c1sc(NC(=O)/C=C/c2cnn(CC)c2C)c(C(=O)OCC)c1C	12%	x	u	x	u	8.3µM*
CCN1CSC(=S)N(Cc2ccccc2)C1	-3%	i	0%	-10%	11µM*	11%
CC(=O)c1ccc(NC(=O)CCCSc2nc(-c3ccco3)cc(C(F)(F)F)n2)cc1	x	-23%	x	-18%	x	x
COc1ccccc1N1CCN(/N=C/c2cc(Br)ccc2F)CC1	-10%	x	21%	x	-19%	66%
COc1cc(C(=S)N2CCN(C(c3ccccc3)c3ccccc3)CC2)cc(OC)c1O	-22%	x	u	x	11µM*	9%
CCN(CC)S(=O)(=O)c1cc(OC)ccc1N=Nc1ccc(O)c2ncccc12	3%	u	u	u	5µM*	39%
O=S(=O)(c1ccc2nnn(OCc3ccccc3)c2c1)N1CCOCC1	x	u	4%	u	u	-3%
COc1cc(OC)cc(C(=O)Nc2ccc(Nc3ccccc3)cc2)c1	-33%	x	32%	x	8.9µM*	-84%
Cc1ccc(N(CN2CCCC2=O)C(=O)c2ccc(C)c(C)c2)cc1	-2%	x	3%	x	u	u
CCn1c(C)cc2c(c1=O)C(c1ccccc1)C(C(=O)OC)=C(N)O2 (stereo not given)	3%	x	3%	x	-18%	278%
Cc1noc2ncnc(Sc3c(Cl)cccc3Cl)c12	2%	-13%	x	-12%	u	2.3µM*
OCCCCNCc1cc(Br)ccc1OCc1ccccc1F	8%	-19%	u	-11%	3%	27%
O=C(Nc1ccccc1N1CCOCC1)c1ccc([N+](=O)[O-])s1	x	4.5µM*	x	7.9µM*	11µM*	x
COc1ccc(-c2nonc2NC(=O)c2oc3ccccc3c2C)cc1OC	-14%	x	u	x	-18%	10µM*
CCOC(=O)c1c(-c2cccs2)csc1NC(=O)CC(C)C	-45%	-5%	u	3%	u	x
COc1ccc(CCN(C(=O)C(F)(F)F)C(C(=O)NC2CCCC2)c2cccs2)cc1OC (stereo not given)	-2%	-13%	u	-24%	-18%	7.4µM*
CCN1CCN(c2cc(C)c3cc(NC(=O)c4ccc(C)c(C)c4)ccc3n2)CC1	3%	x	2.1µM*	x	u	u
COc1cccc2c1C(=O)c1c(O)c3c(c(O)c1C2=O)C[C@@](O)(C(=O)CO)C[C@@H]3OC1CC(N)C(O)C(C)O1 (stereo not given in full)	x	427%	0.43µM*	i	1µM*	0.067µM*
COCCNC(=O)c1cc(-c2ccncc2)nc2ccc(S(=O)(=O)N3CCOCC3)cc12	x	x	16%	x	u	u

Bioassay records: PubChem BioAssay, National Center for Advancing Translational Sciences (NCATS)
